# From PubChem BioAssay AID602476 (National Center for Advancing Translational Sciences (NCATS), 2012)
# Records with an inconclusive call do not appear. A call without a number means that no potency is given here. Activity calls are given as the source filed them. Calls follow the shape of the dose curve; as a rule, active = well fitted activation curve with a large enough effect; inconclusive = small, poorly fitted or top-dose-only effect; inactive = flat fitted curve, though single readings scatter.
# Test: FLuc inhibitory activity for the follow-up compounds in a cell-based translational read-through assay
# Conditions: GripTite 293 FLucUGA read-through, luminescence, 48 h; series mostly up to 38.3 µM
# Source text: NCGC Assay Overview: Firefly (Photinus pyralis) luciferase is one of the most commonly used transcriptional reporters. It is considered one of the more dynamically responsive reporters - that is, responsive to changes in reporter transcription - as it requires no post-translational modifications and is enzymatically active directly after protein synthesis (Wood, 1998). With no endogenous expression in mammalian cells and without the requirement of external excitation, it offers very little background signal, thus generally providing excellent signal to background for most assays. Previous profiling work to determine the prevalence of compounds that affect FLuc enzymatic activity (PubChem AID 411) identified that ~3% of the MLSMR library (then at ~72K) inhibited FLuc (Auld et al., 2008). […] Of the compounds identified in this profile that inhibited FLuc, 151 compounds were selected for further analysis, in an effort to better understand their mode of inhibiting FLuc. The assay described here was to determine the activity of the compounds in a cell-based firefly luciferase reporter gene assay originally designed to identify compounds that enchanced translational read-through of a FLuc cDNA that contained a premature stop codon (Auld et al., 2009; Auld et al., 2010). Compounds that enhance translational read-through or compounds that stabilize FLuc intracellularly are identified as active compounds in the assay.
# NCGC Assay Protocol Summary: Reagents: Transient transfection of FlucUGA construct: TransFast Transfection Reagent (Promega #E2431); FLucUGA construct (refer to Auld et al., 2009) #GripTite 293 MSR Cell Line (Invitrogen #R795-07) #Complete growth media: DMEM (Invitrogen #11965), 10% HIFBS, 0.1mM MEM NEAA, 5mL/L pen-strep (of 5000U/mL stock), 600ug/mL Geneticin #Assay media: DMEM without phenol red (Invitrogen #21063), 5% charcoal-stripped HIFBS (Hyclone #SH30071.03), 0.1mM MEM NEAA In-house detection reagent: 300mM Tris-HCl, 300mM Trizma base, 300mM MgCl, 1% Triton-X100, 5mM DTT, 500uM Coenzyme A trilithium salt (Sigma #C3019),450uM ATP (Sigma #A7699), 1mM D-luciferin sodium salt monohydrate (Biosynth #L8240) Control compounds used were two known firefly luciferase inhibitors (3-(5-(3-chlorophenyl)-1,2,4-oxadiazol-3-yl)benzoic acid and 5-(2-fluorophenyl)-3-phenyl-1,2,4-oxadiazole), and DMSO. Assay Summary: Transient transfection of FlucUGA construct: Day 1: GripTite cells were plated in T175 flasks at a density of 1.75 x 10^7 cells/T175 flask in complete growth media without Geneticin and allowed to grow ON in a 37 degrees Celsius incubator. Day 2: Cells in T175 flask were transfected - with 10ug of DNA and 30uL Transfast in 12mL complete growth media without serum and without Geneticin for 4 hours at 37 degrees Celsius. After incubation, cells were trypsinized, spun down, and resuspended to a concentration of 3.3 x 10^5 cells/mL in assay media. 6uL of cells in assay buffer were dispensed at 2000cells/well (3.3 x 10^5 cells/mL) into Greiner solid-white TC-treated 1536-well plates using a Multidrop Combi (Thermo Fisher Scientific). Plates were incubated for one hour at 37 degree Celsius, 95% humidity, 5% CO2. These assay plates were then treated with 23nL of compound or DMSO using a Kalypsys pin tool, which allows for delivery of a 12-point titration of each compound to the assay plate, with a final compound concentration ranging from approximately ~38uM to 0.2nM. Assay plates were then incubated for 48 hours. After incubation, plates were washed three times with DPBS (7uL/well). After the third wash, 6uL of DPBS was added to each well. 3uL of 3X luciferase detection reagent was then added to each well using a flying reagent dispenser (FRD). After a 15 minute incubation to allow for cell lysis, luciferase activity was measured using a ViewLux CCD imager (PerkinElmer), with an average exposure time of 2-12 seconds.
row,SMILES,Potency
1,CC(C)Oc1ccc(C(=O)Nc2ccc(-c3nc4ccccc4s3)cc2)cc1,inactive
2,c1ccc2sc(-c3ccc4c(c3)OCO4)nc2c1,1260 nM (active)
3,O=C(O)c1cccc(NC(=O)c2ccc(S(=O)(=O)c3ccccc3)cc2)c1,inactive
4,COc1ccc2nc(NC(=O)c3ccco3)sc2c1,634 nM (active)
5,COc1ccccc1C(=O)Nc1ccc(C(=O)O)cc1,inactive
6,O=C(O)c1ccc(NC(=O)c2ccccc2NC(=O)c2cccc(Br)c2)cc1,inactive
7,Cc1c(C)c2ccc(OCC(=O)Nc3ccccn3)c(C)c2oc1=O,5040 nM (active)
8,Cc1cccc(C(=O)Nc2ccc(-c3nc4ccccc4s3)cc2Cl)c1,inactive
9,CN(C)S(=O)(=O)c1ccc(C(=O)Nc2cccc(C(=O)O)c2)cc1,inactive
10,O=C(Nc1ccccc1C(=O)O)c1cccc(NC(=O)c2ccccc2Cl)c1,inactive
11,O=C(O)c1ccc(NC(=O)c2cc(S(=O)(=O)N3CCCCC3)c(Cl)cc2Cl)cc1,inactive
12,Nc1ccc(-c2nc3cc(N)ccc3s2)cc1,14200 nM (active)
13,CC(C)(C)NC(=O)c1ccccc1-c1nc2ccccc2s1,inactive
14,O=C(O)c1cccc(NC(=O)c2cccc(S(=O)(=O)N3CCc4ccccc43)c2)c1,inactive
15,Cc1ccc2nc(-c3ccc(N)cc3)sc2c1,40 nM (active)
16,CCCOc1cccc(C(=O)Nc2ccc(-c3nc4ccccc4s3)c(Cl)c2)c1,inactive
